Data: PubChem BioAssay AID1159580 (chemical genetic matrix, 2015)
Where “and” joins values, the source holds several entries; their conditions need not be identical. Equal entries are not always repeated. Screen size: about 5,500 compounds; about 2,000 (36%) were called active. About 18% were inconclusive and are not listed. Rule as the data show it: active = normalized growth mostly below about 0.91 (no sharp cut-off); inconclusive = no clear call, values can overlap the other calls; inactive = mostly above about 0.92. The list shows a part of the results.

Assay: chemical genetic growth profiling, strain panel (AID 1159580);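 also: tested at 20 µM; growth read once vehicle control cultures reached saturation at 30 °C; 1 = growth at the plate median or of vehicle wells; lower values mean less growth of the strain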
Conditions: S. cerevisiae deletion strains, growth OD

Measured: normalized growth

Nc1c2ccccc2nc2ccccc12 (tested in a mixture with another compound)
active: locus YAL013W, strain DEP1, active compounds read low 0.822 | locus YAL021C, strain ccr4, active compounds read low 0.67 | locus YAL026C, strain drs2, active compounds read low 0.541 | locus YAL030W, strain snc1, active compounds read low 0.679 | locus YBL061C, strain skt5, active compounds read low 0.795 | locus YBR009C, strain hhf1, active compounds read low 0.495 | locus YBR023C, strain chs3, active compounds read low 0.751 | locus YBR231C, strain swc5, active compounds read low 0.677 | locus YBR279W, strain paf1, active compounds read low 0.555 | locus YCL011C, strain gbp2, active compounds read low 0.704 | locus YCL016C, strain dcc1, active compounds read low 0.467 | locus YCL029C, strain bik1, active compounds read low 0.485 | locus YCL061C, strain MRC1, active compounds read low 0.842 | locus YCL069W, strain vba3, active compounds read low 0.777 | locus YCR088W, strain abp1, active compounds read low 0.682 | locus YDL005C, strain med2, active compounds read low 0.801 | locus YDL035C, strain GPR1, active compounds read low 0.507 | locus YDL040C, strain nat1, active compounds read low 0.875 | locus YDL074C, strain BRE1, active compounds read low 0.498 | locus YDL101C, strain DUN1, active compounds read low 0.76 | locus YDL134C, strain PPH21, active compounds read low 0.629 | locus YDL192W, strain arf1, active compounds read low 0.691 | locus YDR069C, strain doa4, active compounds read low 0.519 | locus YDR101C, strain arx1, active compounds read low 0.593 | locus YDR137W, strain rgp1, active compounds read low 0.572 | locus YDR150W, strain NUM1, active compounds read low 0.883 | locus YDR159W, strain sac3, active compounds read low 0.773 | locus YDR162C, strain NBP2, active compounds read low 0.718 | locus YDR297W, strain sur2, active compounds read low 0.749 | locus YDR318W, strain mcm21, active compounds read low 0.655 | locus YDR335W, strain msn5, active compounds read low 0.807 | locus YDR388W, active compounds read low 0.406 | locus YDR392W, strain spt3, active compounds read low 0.6 | locus YDR502C, strain sam2, active compounds read low 0.606 | locus YEL003W, strain gim4, active compounds read low 0.665 | locus YEL037C, strain rad23, active compounds read low 0.763 | locus YEL061C, strain CIN8 (second series), active compounds read low 0.887 | locus YEL061C, strain CIN8, active compounds read low 0.838 | locus YER015W, strain faa2, active compounds read low 0.821 | locus YER016W, strain bim1, active compounds read low 0.686 | locus YER111C, strain swi4, active compounds read low 0.904 | locus YER155C, strain BEM2 (second series), active compounds read low 0.774 | locus YER155C, strain BEM2, active compounds read low 0.89 | locus YER167W, strain BCK2, active compounds read low 0.58 | locus YFR010W, strain ubp6, active compounds read low 0.627 | locus YGL078C, strain dbp3, active compounds read low 0.778 | locus YGL086W, strain mad1, active compounds read low 0.618 | locus YGL173C, strain kem1, active compounds read low 0.656 | locus YGL227W, strain vid30, active compounds read low 0.836 | locus YGL240W, strain doc1, active compounds read low 0.874 | locus YGL248W, strain PDE1, active compounds read low 0.559 | locus YGL253W, strain hxk2, active compounds read low 0.582 | locus YGR078C, strain PAC10, active compounds read low 0.703 | locus YGR135W, strain pre9, active compounds read low 0.704 | locus YGR229C, strain SMI1, active compounds read low 0.68 | locus YGR252W, strain gcn5, active compounds read low 0.461 | locus YHR013C, strain ard1, active compounds read low 0.494 | locus YHR027C, strain rpn1, active compounds read low 0.853 | locus YHR030C, strain SLT2, active compounds read low 0.749 and 0.474 | locus YHR079C, strain IRE1 (second series), active compounds read low 0.531 | locus YHR079C, strain IRE1, active compounds read low 0.484 | locus YHR129C, strain ARP1, active compounds read low 0.781 | locus YHR142W, strain chs7, active compounds read low 0.729 | locus YHR200W, strain rpn10, active compounds read low 0.735 | locus YIL066C, strain RNR3, active compounds read low 0.775 | locus YIL073C, strain SPO22, active compounds read low 0.535 | locus YIL125W, strain kgd1, active compounds read low 0.9 | locus YIR030C, strain dcg1, active compounds read low 0.575 | locus YJL092W, strain hpr5, active compounds read low 0.802 | locus YJL095W, strain BCK1 (second series), active compounds read low 0.766 | locus YJL095W, strain BCK1, active compounds read low 0.474 and 0.436 | locus YJL115W, strain asf1, active compounds read low 0.849 | locus YJL154C, strain vps35, active compounds read low 0.859 | locus YJL164C, strain tpk1, active compounds read low 0.562 | locus YJL166W, strain qcr8, active compounds read low 0.693 | locus YJL187C, strain SWE1 (second series), active compounds read low 0.565 | locus YJL187C, strain SWE1, active compounds read low 0.813 | locus YJR043C, strain POL32, active compounds read low 0.686 | locus YJR066W, strain TOR1, active compounds read low 0.397 | locus YJR075W, strain HOC1, active compounds read low 0.505
inactive: locus YBR021W, strain FUR4, active compounds read low 0.985 | locus YBR171W, strain sec66, active compounds read low 0.964 | locus YBR229C, strain ROT2, active compounds read low 0.976 | locus YDL185W, strain tfp1, active compounds read low 0.998 | locus YDR001C, strain nth1, active compounds read low 0.956 | locus YDR334W, strain swr1, active compounds read low 0.943 | locus YER110C, active compounds read low 0.996 | locus YGL167C, strain pmr1, active compounds read low 0.927 | locus YJL129C, strain trk1, active compounds read low 1.02 | locus YJL134W, strain LCB3, active compounds read low 0.982 | locus YJL168C, strain set2, active compounds read low 0.946
